Results filed as inconclusive are left out. Activity calls are given as the source filed them. Rule for the calls: active = hit-call score of the fitted dose curve at least 0.9, where 1 is the maximum; inconclusive = response in the unintended direction; inactive = score below 0.9.
biological target: Sodium channel protein type 1 subunit alpha (Rattus norvegicus) (UniProt P04774); assay: NVS_IC_rNaCh_site2: NovaScreen (NVS) Ion Channel Assay for rat Sodium Channel, Site 2 (NaCh) (AID 2283322);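 note: hit means loss of radioligand binding signal relative to DMSO so AC50 marks displacement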
Method: NVS_IC_rNaCh_site2 is a biochemical, single-readout assay that uses extracted gene-proteins from Rat forebrain membranes in a tissue-based cell-free assay. Measurements were taken 1 hour after chemical dosing in a 48-well plate.NVS_IC_rNaCh_site2 is one of one assay component(s) measured or calculated from the NVS_IC_rNaCh_site2 assay. It is designed to make measurements of radioligand binding, a form of binding reporter, as detected with scintillation counting signals by Filter-based radiodetection technology.Data from the assay component NVS_IC_rNaCh_site2 was analyzed into 1 assay endpoint. This assay endpoint, NVS_IC_rNaCh_site2, was analyzed in the positive analysis fitting direction relative to DMSO as the negative control and baseline of activity. Using a type of binding reporter, loss-of-signal activity can be used to understand changes in the binding as they relate to the gene Scn1a. Furthermore, this assay endpoint can be referred to as a primary readout, because the performed assay has only produced 1 assay endpoint. To generalize the intended target to other relatable targets, this assay endpoint is annotated to the ion channel intended target family, where the subfamily is sodium channel.
Binding assays used specific radioligands (tritiated, iodinated) with non-radioactive competitive displacement ligands in agonist or antagonist protocols (as indicated) and various reference compounds and inhibitors to titrate specific binding to receptors and transporters. Most enzyme assays (CYPs, kinases, phosphatases, proteases, HDACs) used recombinant protein and specific substrates (fluorescence mostly, some colorimetric and radioactive) and inhibitors, followed by a biochemical separation of substrate and product. All assays for the biochemical HTS were initially run in duplicate at a single concentration (10 uM for CYP450 assays and 25 uM for all others). […] Each assay was run with positive and negative controls, and concurrent controls on every plate. The follow-up (secondary) screen tested active chemical-pairs in concentration series, as well as a few additional assays not tested in the primary screen, some selected negative inactives, and several cases re-run in the concentration series for confirmatory purposes.

| SMILES | AC50 | outcome |
| --- | --- | --- |
| CCNc1nc(NC(C)(C)C)nc(SC)n1 | 12.1 µM (active) |  |
| NC(=S)Nc1ccccc1 | 0.569 µM (active) |  |
| CC(C)(C)CC(C)(C)c1ccc(O)cc1 |  | inactive |
| N#CCc1ccc(Cl)cc1 |  | inactive |
| C=C(C)C(=O)[O][Sn]([CH2]CCC)([CH2]CCC)[CH2]CCC | 25 µM (active) |  |
| O=C(Cl)c1ccc(Cl)cc1 |  | inactive |
| CCC(=O)C(CC(C)N(C)C)(c1ccccc1)c1ccccc1 (stereo not given) | 1.97 µM (active) |  |
| CCSC(C)CC1CC(=O)C(C(CC)=NOC/C=C/Cl)=C(O)C1 (stereo not given) |  | inactive |
| CCN1CCC2(CC1)COc1cc3c(cc12)N(C(=O)c1ccc(-c2ccc(-c4nnc(C)o4)cc2C)cc1)CC3 | 3.44 µM (active) |  |
| CCCCCCCCC(=O)NCc1ccc(O)c(OC)c1 | 1.55 µM (active) |  |
